Data reported in PubChem BioAssay.
Inconclusive results are not listed. The source made the active and inactive calls. Unless noted, the rule behind the calls is not given here.

Legend:
[1] = rapamycin-like changes in RPL19A-GFP expression – cell-based, S. cerevisiae, multiplex flow cytometry, primary screen (AID 1862; in the data active = percent of DMSO control GFP below about 86%;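 note: lower values mimic rapamycin by blocking the RPL19A rise seen in DMSO cells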); settings: S. cerevisiae RPL19A-GFP strain, flow cytometry fluorescence, 3 h; at 10 µM; stronger effect = lower value
[2] = TOR pathway GLN3 branch reporter MEP2-GFP changes – S. cerevisiae, multiplex flow cytometry, primary screen (AID 1867;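 active = GFP response, as percent of the DMSO control, above the screen-wide mean plus 3 SD, about 139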;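 note: median GFP channel fluorescence of barcode-gated MEP2-GFP cells measured by flow cytometry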); settings: S. cerevisiae MEP2-GFP strain, 3 h, at 10 µM, stronger effect = higher value
[3] = TOR pathway RTG branch CIT2 reporter changes – S. cerevisiae, GFP fusion, multiplex flow cytometry, primary screen (AID 1870;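 active = percent response above a set limit, the screen-wide mean plus 3 SD, cut at about 130% in these data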;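 note: barcoded CIT2-GFP strain pooled with four other GFP strains with rapamycin as positive control; median GFP fluorescence per well over plate mean of DMSO wells so 100% = DMSO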); settings: S. cerevisiae CIT2-GFP expression, 3 h, at 10 µM, stronger effect = higher value
[4] = TOR pathway LAP4-GFP level changes – S. cerevisiae, multiplex flow cytometry, primary screen (AID 1873;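 active = GFP signal, as percent of the solvent control, above the screen mean plus 3 SD, about 149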); settings: S. cerevisiae LAP4-GFP expression, 3 h, at 10 µM, stronger effect = higher value
[5] = yeast AGP1-GFP level changes, GLN3 branch – cell-based, multiplex flow cytometry, S. cerevisiae, primary screen (AID 1887;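 active = GFP signal above the screen-wide mean plus 3 SD, that is over about 124.5% of the solvent control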;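 note: AGP1-GFP fusion strain of S. cerevisiae within a five-strain barcoded multiplex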); settings: 3 h, at 10 µM, stronger effect = higher value
[6] = reduced mouse 2C T cell binding to pMHC/ICAM-1 vesicles – MLPCN validation set, flow cytometry, LFA-1/ICAM-1 modulator project, pilot screen (AID 2523;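 active = response below a set limit, under 55% cells CD8-positive and vesicle-bound, and CD8 cells' 90th-percentile brightness under 279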;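 for vesicle binding response: mean PE anti-B7-1 fluorescence of CD8+ cells relative to row control; 100% = QL9-loaded vesicles with DMSO vehicle in the same plate row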); settings: 2C mouse CD8+ T cells, at 7 µM, stronger effect = lower value; double positive events: measured here: CD8+/vesicle+ event percentage
[7] = molecular target: Integrin beta-1 (Homo sapiens) + Integrin alpha-4 (Homo sapiens) (UniProt P13612+P05556); test: alpha4beta1 integrin LIBS antibody binding reduction – U937 cells, HUTS-21 mAb, flow cytometry, validation set, VLA-4 allosteric modulator project, pilot screen (AID 2674;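 active = inhibition above 50%, about 3 SD of the validation set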;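 note: antibody binding induced by the VLA-4 ligand LDV present at three times its Kd; 0% = LDV ligand with antibody and no compound and 100% = antibody without LDV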); settings: HUTS-21 LIBS mAb binding, at 6.7 µM, stronger effect = higher value
Chain of Integrin beta-1 (Homo sapiens) + Integrin alpha-4 (Homo sapiens) (P05556 whole entry, looked up): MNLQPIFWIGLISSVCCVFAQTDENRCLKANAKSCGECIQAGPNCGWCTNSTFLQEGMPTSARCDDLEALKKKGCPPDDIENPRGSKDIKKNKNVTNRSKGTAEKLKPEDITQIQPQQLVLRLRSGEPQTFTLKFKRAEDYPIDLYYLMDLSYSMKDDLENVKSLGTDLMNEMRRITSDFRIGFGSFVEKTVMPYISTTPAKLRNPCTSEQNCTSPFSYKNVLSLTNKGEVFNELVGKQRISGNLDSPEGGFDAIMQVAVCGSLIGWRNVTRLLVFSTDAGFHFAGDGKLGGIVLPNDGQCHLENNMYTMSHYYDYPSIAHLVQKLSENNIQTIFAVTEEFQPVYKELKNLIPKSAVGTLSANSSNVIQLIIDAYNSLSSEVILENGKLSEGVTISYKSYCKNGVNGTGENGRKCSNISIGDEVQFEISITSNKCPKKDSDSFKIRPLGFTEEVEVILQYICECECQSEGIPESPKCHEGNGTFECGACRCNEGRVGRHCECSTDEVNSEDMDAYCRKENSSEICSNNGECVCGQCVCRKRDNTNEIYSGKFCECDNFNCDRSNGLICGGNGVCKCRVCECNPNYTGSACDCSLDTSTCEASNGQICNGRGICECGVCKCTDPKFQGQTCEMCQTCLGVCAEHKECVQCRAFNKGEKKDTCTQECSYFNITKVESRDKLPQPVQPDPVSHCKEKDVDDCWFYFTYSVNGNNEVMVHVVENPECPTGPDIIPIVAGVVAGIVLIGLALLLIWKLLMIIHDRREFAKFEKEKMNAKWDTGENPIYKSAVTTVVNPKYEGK
Chain of Integrin beta-1 (Homo sapiens) + Integrin alpha-4 (Homo sapiens) (P13612 whole entry, looked up): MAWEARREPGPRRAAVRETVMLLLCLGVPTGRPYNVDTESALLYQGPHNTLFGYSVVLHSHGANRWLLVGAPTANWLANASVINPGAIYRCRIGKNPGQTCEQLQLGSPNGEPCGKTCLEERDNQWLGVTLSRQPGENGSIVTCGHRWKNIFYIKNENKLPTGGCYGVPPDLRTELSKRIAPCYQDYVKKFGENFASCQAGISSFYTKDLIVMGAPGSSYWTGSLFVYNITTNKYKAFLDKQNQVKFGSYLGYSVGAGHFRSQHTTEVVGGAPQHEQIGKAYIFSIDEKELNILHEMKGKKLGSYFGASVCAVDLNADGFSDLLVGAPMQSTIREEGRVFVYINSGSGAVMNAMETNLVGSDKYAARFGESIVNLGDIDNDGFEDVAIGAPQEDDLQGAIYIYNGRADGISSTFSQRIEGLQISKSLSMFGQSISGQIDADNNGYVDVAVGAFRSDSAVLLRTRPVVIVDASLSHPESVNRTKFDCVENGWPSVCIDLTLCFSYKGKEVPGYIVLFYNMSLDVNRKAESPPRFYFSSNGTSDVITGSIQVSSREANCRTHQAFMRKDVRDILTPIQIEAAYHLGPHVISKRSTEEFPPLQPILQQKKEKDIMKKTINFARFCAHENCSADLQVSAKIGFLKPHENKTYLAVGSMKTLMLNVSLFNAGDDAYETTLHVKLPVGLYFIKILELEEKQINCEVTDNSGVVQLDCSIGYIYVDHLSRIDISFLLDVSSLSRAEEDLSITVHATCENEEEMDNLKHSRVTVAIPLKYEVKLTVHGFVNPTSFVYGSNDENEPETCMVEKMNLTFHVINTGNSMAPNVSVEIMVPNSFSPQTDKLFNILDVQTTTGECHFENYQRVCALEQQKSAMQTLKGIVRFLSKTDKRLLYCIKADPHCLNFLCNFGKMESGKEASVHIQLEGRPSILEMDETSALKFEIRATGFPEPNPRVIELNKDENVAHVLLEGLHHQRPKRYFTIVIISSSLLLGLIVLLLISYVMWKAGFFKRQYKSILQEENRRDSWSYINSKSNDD

[8] = calorie-restriction mimetic ROS inhibitors, yeast – validation compound set, pilot screen (AID 2706;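 active = superoxide response below 65% of plate, a cut near 3 SD across the whole screen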;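 note: yeast exposed to compound for one week at 30 degrees C before staining; 100% = mean of all compound wells on the same plate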); settings: S. cerevisiae aging, superoxide DHE fluorescence; at 10 µM; stronger effect = lower value
[9] = molecular target: Beta-adrenergic receptor kinase 1 (Homo sapiens) (UniProt P25098); test: GRK2 binders displacing RNA aptamer, biochemical, validation, human GRK2, bead flow cytometry (AID 488806;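 active = aptamer binding inhibition above 30%, about 3 SD of noise from non-fluorescent compounds; inactive = inhibition at or below 30%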); settings: bead-bound GRK2, FAM-aptamer displacement, at 10 µM, stronger effect = higher value
Chain of Beta-adrenergic receptor kinase 1 (Homo sapiens) (P25098 whole entry, looked up): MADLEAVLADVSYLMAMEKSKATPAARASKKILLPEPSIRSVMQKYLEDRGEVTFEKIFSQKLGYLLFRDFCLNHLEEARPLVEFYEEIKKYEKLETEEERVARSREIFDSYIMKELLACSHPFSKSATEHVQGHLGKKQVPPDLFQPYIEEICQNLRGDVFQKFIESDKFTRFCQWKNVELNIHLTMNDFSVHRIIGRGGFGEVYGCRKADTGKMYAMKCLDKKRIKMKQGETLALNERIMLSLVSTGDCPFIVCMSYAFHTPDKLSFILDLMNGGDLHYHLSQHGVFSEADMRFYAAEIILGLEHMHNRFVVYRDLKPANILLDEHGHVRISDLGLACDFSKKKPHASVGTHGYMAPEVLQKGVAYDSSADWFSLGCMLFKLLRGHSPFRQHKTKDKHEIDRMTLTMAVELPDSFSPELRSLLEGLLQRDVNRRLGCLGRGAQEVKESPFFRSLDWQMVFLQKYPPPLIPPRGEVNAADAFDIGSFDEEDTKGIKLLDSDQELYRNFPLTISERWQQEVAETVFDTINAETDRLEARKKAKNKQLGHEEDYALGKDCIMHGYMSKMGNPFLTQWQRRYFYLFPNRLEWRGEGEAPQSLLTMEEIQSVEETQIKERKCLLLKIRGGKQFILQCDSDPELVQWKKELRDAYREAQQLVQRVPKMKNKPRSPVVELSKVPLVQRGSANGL

[10] = molecular target: Beta-2 adrenergic receptor (Homo sapiens) (UniProt P07550); test: agonist-induced loss of surface beta2AR – cell-based, FAP fluorogen, flow cytometry, validation set, pilot screen (AID 504459;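 active = percent response above 42, roughly 3 SD of non-fluorescent test compounds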;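 note: agonist-driven loss of surface beta2AR via internalization measured by FAP dye flow cytometry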); settings: Am2.2-beta2AR cells, at 10 µM, stronger effect = higher value
Chain of Beta-2 adrenergic receptor (Homo sapiens) (P07550 whole entry, looked up): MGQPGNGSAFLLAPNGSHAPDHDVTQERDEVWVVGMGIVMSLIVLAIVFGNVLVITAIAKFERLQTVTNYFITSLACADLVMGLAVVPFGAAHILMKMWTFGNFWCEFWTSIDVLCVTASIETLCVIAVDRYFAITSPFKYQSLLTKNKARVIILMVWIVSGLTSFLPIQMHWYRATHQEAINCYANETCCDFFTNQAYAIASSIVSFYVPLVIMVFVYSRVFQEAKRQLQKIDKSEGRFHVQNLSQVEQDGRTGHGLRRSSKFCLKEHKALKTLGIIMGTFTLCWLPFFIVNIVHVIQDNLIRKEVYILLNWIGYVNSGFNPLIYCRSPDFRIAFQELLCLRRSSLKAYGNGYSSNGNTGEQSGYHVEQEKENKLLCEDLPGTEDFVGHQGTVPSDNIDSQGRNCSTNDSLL

[11] = molecular target: AP-2 complex subunit beta (Homo sapiens) (UniProt P63010); test: beta-arrestin/AP2 interaction blockers – biochemical, validation set, GST-AP2 beads, flow cytometry, pilot screen (AID 504541;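 active = inhibition above 54%, about 3 SD of non-fluorescent compounds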;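 note: AP2 carries R879A mutation and is captured from E. coli lysate; bead-bound FITC arrestin peptide fluorescence measuring arrestin peptide binding to AP2; 0% = DMSO wells and 100% = excess unlabeled arrestin peptide control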); settings: FITC arrestin peptide, at 10 µM, stronger effect = higher value
Chain of AP-2 complex subunit beta (Homo sapiens) (P63010 whole entry, looked up, one chain of several): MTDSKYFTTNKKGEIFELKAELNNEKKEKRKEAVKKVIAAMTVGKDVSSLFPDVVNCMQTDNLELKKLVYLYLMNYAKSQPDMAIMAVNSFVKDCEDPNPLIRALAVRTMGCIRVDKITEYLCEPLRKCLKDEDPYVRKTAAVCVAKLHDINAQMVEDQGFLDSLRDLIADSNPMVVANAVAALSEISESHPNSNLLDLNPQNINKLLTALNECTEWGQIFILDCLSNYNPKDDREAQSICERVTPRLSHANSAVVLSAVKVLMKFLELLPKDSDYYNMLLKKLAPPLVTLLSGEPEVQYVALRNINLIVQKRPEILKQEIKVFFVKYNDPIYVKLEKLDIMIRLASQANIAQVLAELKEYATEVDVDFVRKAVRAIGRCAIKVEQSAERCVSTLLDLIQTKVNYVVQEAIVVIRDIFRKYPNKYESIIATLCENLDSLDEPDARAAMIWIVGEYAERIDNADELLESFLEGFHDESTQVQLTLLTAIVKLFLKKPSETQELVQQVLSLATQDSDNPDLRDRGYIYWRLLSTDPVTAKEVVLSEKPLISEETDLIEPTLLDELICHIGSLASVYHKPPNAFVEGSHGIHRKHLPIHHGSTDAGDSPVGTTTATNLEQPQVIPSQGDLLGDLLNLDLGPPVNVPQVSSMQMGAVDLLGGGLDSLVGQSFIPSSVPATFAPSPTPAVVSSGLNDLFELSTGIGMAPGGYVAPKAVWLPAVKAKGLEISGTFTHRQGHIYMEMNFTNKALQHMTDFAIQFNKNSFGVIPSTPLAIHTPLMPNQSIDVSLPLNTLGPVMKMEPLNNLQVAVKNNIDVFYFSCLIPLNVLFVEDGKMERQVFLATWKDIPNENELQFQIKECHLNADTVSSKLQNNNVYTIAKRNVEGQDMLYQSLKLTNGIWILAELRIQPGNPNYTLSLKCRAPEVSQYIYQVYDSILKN

[12] = cytosolic pH regulators acting via V-ATPase – S. cerevisiae, pHLuorin, HTS validation (AID 504600; in the data active = response above about 15%;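 note: plate controls were DMSO for no effect and reference compound for full effect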); settings: V-ATPase proton transport, at 10 µM, stronger effect = higher value
[13] = tested on: anti-desmoglein-3 scFv antibody binding to human DSG3; test: blockers of pathogenic pemphigus antibody–desmoglein-3 binding – biochemical, validation compound set, bead-based, flow cytometry, pilot screen (AID 588368;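 active = binding below the plate cutoff, the plate median minus 3 SD, with a reading above zero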;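 note: signal is the median channel fluorescence of bead-bound GFP antibody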); settings: Protein G beads, DSG3-Fc, scFv-GFP binding, at 10 µM, stronger effect = lower value
[14] = tested on: Botulinum neurotoxin type F light chain protease (Clostridium botulinum); test: Clostridium botulinum type F light chain protease inhibitors, microsphere substrate cleavage, validation (AID 588459); settings: multiplex microsphere protease substrate cleavage assay, flow cytometry; at 10 µM; stronger effect = higher value
[15] = molecular target: Botulinum neurotoxin type A (Clostridium botulinum) (UniProt P0DPI0); test: BoNT/A light chain protease inhibitors, biochemical, multiplex microsphere flow cytometry, validation set (AID 588460); settings: at 10 µM, stronger effect = higher value
[16] = molecular target: Lethal factor (Bacillus anthracis) (UniProt P15917); test: Bacillus anthracis lethal factor inhibition, microsphere flow cytometry protease assay, validation at 10 µM (AID 588461); settings: multiplex microsphere protease cleavage assay, stronger effect = higher value
Chain of Lethal factor (Bacillus anthracis) (P15917 whole entry, looked up): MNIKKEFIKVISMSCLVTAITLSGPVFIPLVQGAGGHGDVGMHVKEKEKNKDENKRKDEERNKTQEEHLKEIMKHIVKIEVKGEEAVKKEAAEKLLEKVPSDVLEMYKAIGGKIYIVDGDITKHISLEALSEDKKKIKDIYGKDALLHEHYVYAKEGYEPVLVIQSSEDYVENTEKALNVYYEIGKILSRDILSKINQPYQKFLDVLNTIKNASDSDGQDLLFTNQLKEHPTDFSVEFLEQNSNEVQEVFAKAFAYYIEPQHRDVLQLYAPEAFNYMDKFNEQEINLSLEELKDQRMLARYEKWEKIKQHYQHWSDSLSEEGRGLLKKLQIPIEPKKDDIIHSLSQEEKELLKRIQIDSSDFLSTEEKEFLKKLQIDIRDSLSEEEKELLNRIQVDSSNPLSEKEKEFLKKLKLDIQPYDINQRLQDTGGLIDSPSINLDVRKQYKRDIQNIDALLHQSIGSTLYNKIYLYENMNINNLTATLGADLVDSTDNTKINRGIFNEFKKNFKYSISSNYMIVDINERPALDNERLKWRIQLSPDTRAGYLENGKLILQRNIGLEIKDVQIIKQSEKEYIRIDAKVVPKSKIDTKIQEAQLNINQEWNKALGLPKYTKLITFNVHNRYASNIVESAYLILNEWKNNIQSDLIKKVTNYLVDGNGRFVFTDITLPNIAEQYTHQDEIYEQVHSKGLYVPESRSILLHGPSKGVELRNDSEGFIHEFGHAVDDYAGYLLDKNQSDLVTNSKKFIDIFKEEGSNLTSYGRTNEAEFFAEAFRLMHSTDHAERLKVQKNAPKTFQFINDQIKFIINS

[17] = Nile Red efflux blockade in pump-expressing yeast – validation compound set, multiplex, phenotypic, pilot screen (AID 588506;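 active = efflux inhibition above 0.42, the validation set average plus 4 SD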;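 note: Nile Red retained in cells so higher fluorescence means more efflux inhibition; 0 = negative control wells and 1 = enniatin B 25 µM full block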); settings: S. cerevisiae pump-expressing triplex, Nile Red efflux flow cytometry; at 10 µM; stronger effect = higher value
[18] = molecular target: ATP-binding cassette sub-family B member 6 (Homo sapiens) (UniProt Q9NP58); test: blockers of ABCB6-driven porphyrin uptake – K562-ABCB6 cells, flow cytometry, validation set, pilot screen (AID 588550;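 active = inhibition above the screen-wide mean plus 3 SD, about 51%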;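 note: 0% = DMSO wells and 100% = benzethonium chloride 70 µM positive control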); settings: K562-ABCB6 porphyrin accumulation, 1 h, at 10 µM, stronger effect = higher value
[19] = AML differentiation inducers, ER-HoxA9 marrow cells – cell-based, GFP/MAC1 double positive, flow cytometry, validation set, primary screen (AID 588685;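 active = differentiation response of at least 50%, scaled between solvent and reference control, from cells with both markers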;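 note: compound exposure lasts four days before antibody staining and flow analysis; 0% = DMSO wells and 100% = 5 µM fulvestrant positive control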); settings: stronger effect = higher value

Row | Compound | percent of DMSO control GFP [1] | GFP response vs DMSO [2] | percent response of DMSO control [3] | GFP response vs DMSO [4] | GFP response, % of DMSO [5] | double positive events [6] | vesicle binding response [6] | inhibition [7] | superoxide response (% of plate) [8] | aptamer binding inhibition [9] | response [10] | inhibition [11] | response [12] | binding (% of control) [13] | inhibition [14] | inhibition [15] | inhibition [16] | efflux inhibition (fraction of control) [17] | inhibition [18] | differentiation response [19]
1 | O=c1cccc2n1C[C@H]1C[C@@H]2CN2CCCC[C@@H]12 | 97.6% (inactive) | 111% (inactive) | 94.8% (inactive) | 118% (inactive) | 98.1% (inactive) | 61.7% | 124% (inactive) | -9.98% (inactive) | 100% (inactive) | -2% (inactive) | 2.05% (inactive) | -2.4% (inactive) | -3.47% (inactive) | 101% (inactive) | -0.6% (inactive) | -0.2% (inactive) | -7.3% (inactive) | -0.03 (inactive) | 4% (inactive) | -24.8% (inactive)
2 | O=c1[nH]c(=S)n(-c2ccccc2)c(O)c1/C=N/N1CCCCC1c1cccnc1 (stereo not given) | 101% (inactive) | 100% (inactive) | 90.8% (inactive) | 84.8% (inactive) | 93% (inactive) | 64% | 885% (inactive) | -37.8% (inactive) | 100% (inactive) | 4% (inactive) | 0.69% (inactive) | 1.04% (inactive) | 4.77% (inactive) | 100% (inactive) | -0.8% (inactive) | 0.8% (inactive) | -6.8% (inactive) | -0.04 (inactive) | 0% (inactive) | 4.15% (inactive)
3 | Cc1ccc(-n2c(C)cc(/C=C3/C(=O)NC(=O)N(C)C3=O)c2C)cc1 | 103% (inactive) | 103% (inactive) | 107% (inactive) | 103% (inactive) | 106% (inactive) | 64.1% | 164% (inactive) | 0.25% (inactive) | 94.5% (inactive) | -5% (inactive) | 3.21% (inactive) | -0.22% (inactive) | 5.34% (inactive) | 108% (inactive) | -1.4% (inactive) | 0.3% (inactive) | -5% (inactive) | -0.22 (inactive) | -2% (inactive) | -14.8% (inactive)
